Measurements from PubChem BioAssay (EPA / NIEHS).
Results filed as inconclusive are left out. Calls of active or inactive are those of the source. How the source made its calls: active means hit-call score of the fitted dose curve at least 0.9, where 1 is the maximum; inconclusive means response in the unintended direction; inactive means score below 0.9.

Target: Peroxisome proliferator-activated receptor gamma (Homo sapiens) (UniProt P37231)
Assay: ATG_PPARg_TRANS: Attagene TRANS-FACTORIAL HepG2 Assay for human Peroxisome Proliferator-activated Receptor-gamma (PPARg) (AID 2283007)
In short: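 Liver-derived HepG2 cells expressing an exogenous NR-Gal4 chimera alongside GAL4-UAS reporter genes; 24 h exposure. Fluorescence of reporter RT-PCR products, separated by capillary electrophoresis, gives mRNA induction relative to DMSO.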

Sequence of Peroxisome proliferator-activated receptor gamma (Homo sapiens) (P37231 whole entry, looked up): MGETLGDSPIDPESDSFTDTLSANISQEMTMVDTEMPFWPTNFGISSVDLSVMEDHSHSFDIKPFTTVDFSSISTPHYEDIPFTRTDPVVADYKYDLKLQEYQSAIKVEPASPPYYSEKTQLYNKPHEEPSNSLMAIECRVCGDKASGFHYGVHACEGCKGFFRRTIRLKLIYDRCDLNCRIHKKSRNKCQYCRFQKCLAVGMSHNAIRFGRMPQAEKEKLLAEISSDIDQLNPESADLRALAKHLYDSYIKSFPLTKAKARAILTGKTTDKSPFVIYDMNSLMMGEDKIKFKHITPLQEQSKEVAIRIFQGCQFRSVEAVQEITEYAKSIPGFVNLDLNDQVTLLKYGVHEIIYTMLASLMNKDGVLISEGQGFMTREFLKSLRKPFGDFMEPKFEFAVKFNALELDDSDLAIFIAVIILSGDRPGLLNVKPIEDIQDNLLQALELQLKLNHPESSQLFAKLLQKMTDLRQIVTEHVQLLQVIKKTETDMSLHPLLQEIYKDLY

**Q.** For `Cc1ccc(S(=O)(=O)Oc2ccc(N=Nc3ccc(-c4ccc(N=Nc5c(O)ccc6cc(S(=O)(=O)O)cc(S(=O)(=O)O)c56)c(C)c4)cc3C)cc2)cc1`, which AC50 is on record?
**A.** The AC50 was 18.3 µM (active).

**Q.** Which outcome does the source give for `c1ccc(CCc2ccccc2)cc1` here?
**A.** Its outcome is “inactive”.

**Q.** For `COc1ccc(OC)c(N=Nc2c(O)ccc3ccccc23)c1`, which outcome is on record?
**A.** The outcome was “inactive”.

**Q.** How did the AC50 turn out when `C=CC(=O)OCCC#N` was run?
**A.** The AC50 was 6.89 µM (active).

Target: Nuclear receptor subfamily 1 group I member 2 (Homo sapiens) (UniProt O75469)
Sequence (O75469 whole entry, looked up): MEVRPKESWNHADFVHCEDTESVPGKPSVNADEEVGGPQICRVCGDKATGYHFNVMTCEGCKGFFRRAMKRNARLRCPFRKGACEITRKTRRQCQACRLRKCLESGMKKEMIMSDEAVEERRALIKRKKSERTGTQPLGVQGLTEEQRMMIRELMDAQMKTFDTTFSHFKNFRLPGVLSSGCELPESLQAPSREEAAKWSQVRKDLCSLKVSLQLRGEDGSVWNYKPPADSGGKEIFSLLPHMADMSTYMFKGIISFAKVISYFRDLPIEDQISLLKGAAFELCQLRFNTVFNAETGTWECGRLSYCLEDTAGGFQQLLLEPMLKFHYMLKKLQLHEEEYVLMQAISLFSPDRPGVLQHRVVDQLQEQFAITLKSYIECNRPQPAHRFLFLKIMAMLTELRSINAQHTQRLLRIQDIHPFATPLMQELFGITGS
Assay: ATG_PXR_TRANS: Attagene TRANS-FACTORIAL HepG2 Assay for human Pregnane X Receptor (PXR) (AID 2283008)
In short: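 Transactivation by exogenous PXR–GAL4 fusion measured as reporter transcript induction after 24 h compound treatment of transfected human HepG2 cells. Read-out via RT-PCR and capillary electrophoresis of labelled fragments, fitted upward relative to DMSO.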

**Q.** Which outcome does the source give for `C[Si]1(C)O[Si](C)(C)O[Si](C)(C)O1` here?
**A.** Its outcome is “inactive”.

**Q.** `O=CN1CCOCC1` was tested. Which outcome did it give?
**A.** The outcome was “inactive”.

**Q.** Which outcome does the source give for `CCCCCCC(CO)CCCC` (stereo not drawn) here?
**A.** The outcome was “inactive”.

**Q.** Which AC50 does the source give for `O=C1OC2(c3ccccc31)c1ccc(O)c(Br)c1Oc1c2ccc(O)c1Br` here?
**A.** The AC50 was 57 µM (active).

**Q.** How did the outcome turn out when `O=[N+]([O-])c1ccc(O)cc1C(F)(F)F` was run?
**A.** Its outcome is “inactive”.

**Q.** How did the AC50 turn out when `CCC(C)c1cc([N+](=O)[O-])cc([N+](=O)[O-])c1OC(=O)OC(C)C` (stereo not drawn) was run?
**A.** Its AC50 is 1.58 µM (active).

**Q.** For `NCCNc1cccc2ccccc12`, which outcome is on record?
**A.** The outcome was “inactive”.

**Q.** `CCc1cc(Cc2cc(CC)cc(C(C)(C)C)c2O)c(O)c(C(C)(C)C)c1` was tested. Which AC50 did it give?
**A.** The AC50 was 0.028 µM (active).

**Q.** How did the outcome turn out when `COc1cc(Cl)c(OC)cc1N` was run?
**A.** The outcome was “inactive”.

**Q.** How did the outcome turn out when `CCCCCC(C=O)=Cc1ccccc1` was run?
**A.** The outcome was “inactive”.

**Q.** `CCCCCCCCCCCCCC(=O)OCC(O)CO` (stereo not drawn) was tested. Which outcome did it give?
**A.** The outcome was “inactive”.

**Q.** For `CCCCC(CC)COC(C)=O` (stereo not drawn), which outcome is on record?
**A.** Its outcome is “inactive”.

**Q.** Which outcome does the source give for `CCCCCCCC/C=C\CCCCCCCC(=O)OCC` here?
**A.** Its outcome is “inactive”.

**Q.** Which outcome does the source give for `Nc1ccc2cc(S(=O)(=O)O)cc(O)c2c1N=Nc1ccccc1C(F)(F)F` here?
**A.** The outcome was “inactive”.

**Q.** For `c1ccc2cc(Nc3ccc(Nc4ccc5ccccc5c4)cc3)ccc2c1`, which outcome is on record?
**A.** Its outcome is “inactive”.

**Q.** With `NC(=S)NNC(N)=S` as the molecule, how does the outcome read?
**A.** The outcome was “inactive”.

**Q.** With `Nc1ccc(N)c2c1C(=O)c1ccccc1C2=O` as the molecule, how does the outcome read?
**A.** Its outcome is “inactive”.

**Q.** Which AC50 does the source give for `CCCCN(CCCC)C(=O)N(CCCC)CCCC` here?
**A.** Its AC50 is 0.445 µM (active).

**Q.** How did the outcome turn out when `CCCCCCC(O)CCCCCCCCCCC(=O)O` (stereo not drawn) was run?
**A.** Its outcome is “inactive”.

**Q.** How did the outcome turn out when `IC(I)I` was run?
**A.** Its outcome is “inactive”.

**Q.** With `CN(C)C(=S)SC(=S)N(C)C` as the molecule, how does the outcome read?
**A.** Its outcome is “inactive”.

**Q.** How did the outcome turn out when `C=C(C)C(=O)OCCOCCOCCOCCOC(=O)C(=C)C` was run?
**A.** Its outcome is “inactive”.

**Q.** How did the AC50 turn out when `CC(C=O)Cc1ccc(C(C)(C)C)cc1` (stereo not drawn) was run?
**A.** Its AC50 is 23.1 µM (active).

**Q.** With `c1ccc(Oc2ccccc2)cc1` as the molecule, how does the outcome read?
**A.** Its outcome is “inactive”.

**Q.** Which outcome does the source give for `O=C(O)c1ccc(O)cc1` here?
**A.** Its outcome is “inactive”.

**Q.** `CCCCCCCCCCCCCCCC(=O)OC/C=C(C)/C=C/C=C(C)/C=C/C1=C(C)CCCC1(C)C` was tested. Which AC50 did it give?
**A.** The AC50 was 2.82 µM (active).

**Q.** For `Cc1ccc(S(=O)(=O)Oc2ccc(N=Nc3ccc(-c4ccc(N=Nc5c(O)ccc6cc(S(=O)(=O)O)cc(S(=O)(=O)O)c56)c(C)c4)cc3C)cc2)cc1`, which outcome is on record?
**A.** Its outcome is “inactive”.

**Q.** Which AC50 does the source give for `c1ccc(CCc2ccccc2)cc1` here?
**A.** Its AC50 is 31.6 µM (active).

**Q.** For `COc1ccc(OC)c(N=Nc2c(O)ccc3ccccc23)c1`, which AC50 is on record?
**A.** The AC50 was 4.23 µM (active).

**Q.** How did the outcome turn out when `COC(C)(C)CCO` was run?
**A.** Its outcome is “inactive”.

**Q.** With `C=CC(=O)OCCC#N` as the molecule, how does the outcome read?
**A.** The outcome was “inactive”.

Target: human Retinoic Acid Receptor gamma (RARg), RARG (gene 5916) (UniProt P13631)
Sequence (P13631 whole entry, looked up): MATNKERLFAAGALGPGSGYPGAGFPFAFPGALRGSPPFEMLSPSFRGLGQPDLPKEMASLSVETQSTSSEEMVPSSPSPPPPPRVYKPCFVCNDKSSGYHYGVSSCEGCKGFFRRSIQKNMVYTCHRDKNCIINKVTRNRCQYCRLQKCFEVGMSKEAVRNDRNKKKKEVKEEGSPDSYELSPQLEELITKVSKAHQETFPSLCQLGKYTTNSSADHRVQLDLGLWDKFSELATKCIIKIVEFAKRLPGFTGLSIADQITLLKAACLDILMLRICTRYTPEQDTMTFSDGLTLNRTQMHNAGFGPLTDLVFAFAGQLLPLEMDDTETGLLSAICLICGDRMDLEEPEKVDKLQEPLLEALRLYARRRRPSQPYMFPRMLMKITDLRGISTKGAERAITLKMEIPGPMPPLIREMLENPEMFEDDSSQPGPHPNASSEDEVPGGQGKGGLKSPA
Assay: ATG_RARg_TRANS: Attagene TRANS-FACTORIAL HepG2 Assay for human Retinoic Acid Receptor gamma (RARg) (AID 2283009);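 on AC50: AC50 is for reporter induction above DMSO meaning RARg activation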
In short: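 Transactivation of exogenous RARg-Gal4 fusion measured as reporter transcript induction after 24 h in transfected HepG2 cells. RNA reverse-transcribed, amplified, fluorescently labeled and resolved by capillary electrophoresis; increase relative to DMSO.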

**Q.** How did the outcome turn out when `C[Si]1(C)O[Si](C)(C)O[Si](C)(C)O1` was run?
**A.** Its outcome is “inactive”.

**Q.** `CCCCCCC(CO)CCCC` (stereo not drawn) was tested. Which outcome did it give?
**A.** The outcome was “inactive”.

**Q.** How did the outcome turn out when `O=C1OC2(c3ccccc31)c1ccc(O)c(Br)c1Oc1c2ccc(O)c1Br` was run?
**A.** The outcome was “inactive”.

**Q.** `O=[N+]([O-])c1ccc(O)cc1C(F)(F)F` was tested. Which outcome did it give?
**A.** The outcome was “inactive”.

**Q.** `CCC(C)c1cc([N+](=O)[O-])cc([N+](=O)[O-])c1OC(=O)OC(C)C` (stereo not drawn) was tested. Which outcome did it give?
**A.** Its outcome is “inactive”.

**Q.** With `NCCNc1cccc2ccccc12` as the molecule, how does the outcome read?
**A.** Its outcome is “inactive”.

**Q.** For `CCc1cc(Cc2cc(CC)cc(C(C)(C)C)c2O)c(O)c(C(C)(C)C)c1`, which AC50 is on record?
**A.** The AC50 was 9.1 µM (active).

**Q.** Which outcome does the source give for `COc1cc(Cl)c(OC)cc1N` here?
**A.** The outcome was “inactive”.

**Q.** `CCCCCC(C=O)=Cc1ccccc1` was tested. Which outcome did it give?
**A.** Its outcome is “inactive”.

**Q.** Which outcome does the source give for `CCCCCCCCCCCCCC(=O)OCC(O)CO` (stereo not drawn) here?
**A.** Its outcome is “inactive”.

**Q.** With `CCCCC(CC)COC(C)=O` (stereo not drawn) as the molecule, how does the outcome read?
**A.** Its outcome is “inactive”.

**Q.** With `Nc1ccc(N)c2c1C(=O)c1ccccc1C2=O` as the molecule, how does the outcome read?
**A.** The outcome was “inactive”.

**Q.** For `CCCCN(CCCC)C(=O)N(CCCC)CCCC`, which outcome is on record?
**A.** The outcome was “inactive”.

**Q.** For `CCCCCCC(O)CCCCCCCCCCC(=O)O` (stereo not drawn), which outcome is on record?
**A.** Its outcome is “inactive”.

**Q.** With `IC(I)I` as the molecule, how does the outcome read?
**A.** The outcome was “inactive”.

**Q.** Which outcome does the source give for `O=C(O)c1ccc(O)cc1` here?
**A.** The outcome was “inactive”.

**Q.** For `CCCCCCCCCCCC(=O)OC[C@@H](O)[C@H]1OC[C@H](O)[C@H]1O`, which outcome is on record?
**A.** The outcome was “inactive”.

**Q.** For `Cc1ccc(S(=O)(=O)Oc2ccc(N=Nc3ccc(-c4ccc(N=Nc5c(O)ccc6cc(S(=O)(=O)O)cc(S(=O)(=O)O)c56)c(C)c4)cc3C)cc2)cc1`, which outcome is on record?
**A.** The outcome was “inactive”.

**Q.** How did the outcome turn out when `C=CC(=O)OCCC#N` was run?
**A.** The outcome was “inactive”.

Target: human RAR-related Orphan Receptor beta (RORb), RORB (gene 6096) (UniProt Q92753)
Sequence (Q92753 whole entry, looked up): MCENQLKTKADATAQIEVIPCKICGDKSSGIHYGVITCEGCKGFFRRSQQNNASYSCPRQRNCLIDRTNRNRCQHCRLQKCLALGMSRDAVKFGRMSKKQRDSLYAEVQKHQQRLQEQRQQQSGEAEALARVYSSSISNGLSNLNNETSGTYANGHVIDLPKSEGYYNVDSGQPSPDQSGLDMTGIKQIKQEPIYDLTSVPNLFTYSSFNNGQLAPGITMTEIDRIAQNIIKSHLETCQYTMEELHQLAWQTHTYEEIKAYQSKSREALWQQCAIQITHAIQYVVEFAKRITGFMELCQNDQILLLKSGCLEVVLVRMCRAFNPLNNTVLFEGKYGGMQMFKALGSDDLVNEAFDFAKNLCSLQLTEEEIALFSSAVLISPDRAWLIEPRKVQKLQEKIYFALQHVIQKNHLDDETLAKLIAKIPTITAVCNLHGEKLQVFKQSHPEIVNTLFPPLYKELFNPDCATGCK
Assay: ATG_RORb_TRANS: Attagene TRANS-FACTORIAL HepG2 Assay for human RAR-related Orphan Receptor beta (RORb) (AID 2283010)
In short: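 Read-out is reporter mRNA induction, quantified by RT-PCR with fluorescent capillary electrophoresis, 24 h post-dose in transiently transfected HepG2 expressing exogenous NR-Gal4 chimera. Activity fitted upward versus DMSO.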

**Q.** How did the outcome turn out when `C[Si]1(C)O[Si](C)(C)O[Si](C)(C)O1` was run?
**A.** The outcome was “inactive”.

**Q.** With `O=CN1CCOCC1` as the molecule, how does the outcome read?
**A.** The outcome was “inactive”.

**Q.** `O=C1OC2(c3ccccc31)c1ccc(O)c(Br)c1Oc1c2ccc(O)c1Br` was tested. Which outcome did it give?
**A.** Its outcome is “inactive”.

**Q.** How did the outcome turn out when `O=[N+]([O-])c1ccc(O)cc1C(F)(F)F` was run?
**A.** The outcome was “inactive”.

**Q.** Which outcome does the source give for `CCC(C)c1cc([N+](=O)[O-])cc([N+](=O)[O-])c1OC(=O)OC(C)C` (stereo not drawn) here?
**A.** Its outcome is “inactive”.

**Q.** How did the outcome turn out when `[O-]n1ccccc1=S.[O-]n1ccccc1=S.[Zn+2]` was run?
**A.** The outcome was “inactive”.

**Q.** With `CCc1ccc(O)cc1` as the molecule, how does the outcome read?
**A.** Its outcome is “inactive”.

**Q.** With `NCCNc1cccc2ccccc12` as the molecule, how does the outcome read?
**A.** The outcome was “inactive”.

**Q.** For `CCCCCCCC/C=C\CCCCCCCC(=O)OCC`, which outcome is on record?
**A.** Its outcome is “inactive”.

**Q.** Which outcome does the source give for `Nc1ccc2cc(S(=O)(=O)O)cc(O)c2c1N=Nc1ccccc1C(F)(F)F` here?
**A.** Its outcome is “inactive”.

**Q.** `c1ccc2cc(Nc3ccc(Nc4ccc5ccccc5c4)cc3)ccc2c1` was tested. Which outcome did it give?
**A.** Its outcome is “inactive”.

**Q.** Which outcome does the source give for `Nc1ccc(N)c2c1C(=O)c1ccccc1C2=O` here?
**A.** Its outcome is “inactive”.

**Q.** Which outcome does the source give for `IC(I)I` here?
**A.** The outcome was “inactive”.

**Q.** How did the outcome turn out when `CN(C)C(=S)SC(=S)N(C)C` was run?
**A.** The outcome was “inactive”.

**Q.** `O=C(O)c1ccc(O)cc1` was tested. Which outcome did it give?
**A.** The outcome was “inactive”.

**Q.** With `CCCCCCCCCCCCCCCC(=O)OC/C=C(C)/C=C/C=C(C)/C=C/C1=C(C)CCCC1(C)C` as the molecule, how does the outcome read?
**A.** The outcome was “inactive”.

**Q.** Which outcome does the source give for `Cc1ccc(S(=O)(=O)Oc2ccc(N=Nc3ccc(-c4ccc(N=Nc5c(O)ccc6cc(S(=O)(=O)O)cc(S(=O)(=O)O)c56)c(C)c4)cc3C)cc2)cc1` here?
**A.** Its outcome is “inactive”.

**Q.** Which outcome does the source give for `COc1ccc(OC)c(N=Nc2c(O)ccc3ccccc23)c1` here?
**A.** Its outcome is “inactive”.

**Q.** With `C=CC(=O)OCCC#N` as the molecule, how does the outcome read?
**A.** The outcome was “inactive”.
